NPC1 promoter act = qHTS Assay for NPC1 Promoter Activators. Huh7 NPC1 promoter luciferase reporter, 24 h. Potency, µM (titrated, usually from 9.22 µM), for inactives: at the top dose activation, hits mostly activators. actives 2.4% (n = 320,000); also: % of control where 0% means no effect; nearly all actives have a fitted effect of over 60% in size
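Readout is luciferase luminescence, reflecting NPC1 promoter activation in stably transfected Huh7 cells after 24 h compound exposure at 37 °C in reduced-serum medium with 10% FBS.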
ELG1 genotox = qHTS screen for small molecules that induce genotoxicity in human embryonic kidney (HEK293T) cells expressing luciferase-tagged ELG1. HEK293T ELG1-luciferase reporter, luminescence, 16 h. Potency, µM (top dose mostly 46 µM), without a hit: at the top dose activity change, positive = activation, usual class: activators. actives 1.3% (n = 330,000). AID 504466, 2011; also: % of control where 0% means no effect; nearly all actives have a fitted effect of over 60% in size
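After overnight (16 hr) compound treatment at 37 °C, ELG1-luciferase HEK293T cells were lysed with ONE-Glo; luminescence quantified 30 min later at room temperature.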
SMN2 splice up = qHTS Assay for Enhancers of SMN2 Splice Variant Expression; HEK293 SMN2-luciferase splicing reporter, luminescence, 30-36 h; Potency, µM (doses to about 46.1 µM), without a hit: top-dose activity change, positive = activation, usual class: activators; actives 2.8% (n = 210,000); also: % of control where 0% means no effect; nearly all actives have a fitted effect of over 55% in size
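qHTS luciferase splicing reporter: luminescence rises when SMN2 exon 7 is included in transfected HEK293 cells. Compound exposure lasted 30-36 h at 37C, with 4.5 mM final sodium butyrate as control, followed by a ONE-Glo read.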
Rab9 promoter act = qHTS Assay for Rab9 Promoter Activators | actives 2.8% (n = 320,000) | Huh7 Rab9 promoter-luciferase reporter, luminescence, 24 h | AID 485297, 2010 | Potency, µM (top dose mostly 9.22 µM), inactives show top-dose activation, negative = inhibition, usual class: activators; also: % of control where 0% means no effect; nearly all actives have a fitted effect of over 60% in size
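Luminescence read-out: Huh7 cells stably expressing Rab9-luciferase, treated 24 h with compound at 37 °C, then lysed with luciferase reagent for 10 min at ambient before reading.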
FLuc counter = qHTS profiling assay for firefly luciferase inhibitor/activator using purifed enzyme and Km concentrations of substrates (counterscreen for miR-21 project); purified FLuc, Km substrates, luminescence inhibition; Potency, µM (series often up to 57.5 µM), inactives show at the top dose activity change, negative = inhibition, most hits filed as inhibitors; actives 6.9% (n = 360,000);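 also: plate controls were vehicle for no effect and reference inhibitor for full effect; nearly all actives have a fitted effect of over 55% in size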
Target sequence (P08659 whole entry, looked up): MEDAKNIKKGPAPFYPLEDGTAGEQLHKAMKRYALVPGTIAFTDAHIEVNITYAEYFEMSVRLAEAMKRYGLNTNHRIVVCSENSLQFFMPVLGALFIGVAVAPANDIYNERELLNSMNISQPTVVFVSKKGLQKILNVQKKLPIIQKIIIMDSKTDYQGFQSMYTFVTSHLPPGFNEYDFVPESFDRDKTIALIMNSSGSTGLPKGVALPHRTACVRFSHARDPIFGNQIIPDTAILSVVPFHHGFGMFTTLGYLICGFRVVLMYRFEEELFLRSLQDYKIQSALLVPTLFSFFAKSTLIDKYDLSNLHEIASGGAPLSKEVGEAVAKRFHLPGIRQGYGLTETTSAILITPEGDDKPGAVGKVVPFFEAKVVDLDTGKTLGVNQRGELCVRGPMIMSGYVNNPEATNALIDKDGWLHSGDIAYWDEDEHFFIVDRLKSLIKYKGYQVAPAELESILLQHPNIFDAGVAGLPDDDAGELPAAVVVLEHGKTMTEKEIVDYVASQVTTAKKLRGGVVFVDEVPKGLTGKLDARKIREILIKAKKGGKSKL
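Biochemical qHTS of compounds, final roughly 60 µM downward over six points, against 10 nM purified firefly luciferase using Km concentrations of substrates (10 uM D-luciferin, 10 uM ATP) in Tris acetate pH 7.5 buffer; luminescence output.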
* hit, by the source's call; ? = inconclusive; nt = no result shown; [ ] = dose if it differs, or a comment. An excerpt weighted towards active compounds, which were near 7.4% of everything screened. Calls follow the shape of the dose curve; as a rule, active = well fitted curve in the direction sought with a large enough effect; inconclusive = small, poorly fitted or top-dose-only effect, or another doubt; inactive = no such curve, though single readings can be large; an effect the other way counts as inactive or inconclusive. Potency is read from the fitted curve at half-maximal effect.

SMILES	NPC1 promoter act	ELG1 genotox	SMN2 splice up	Rab9 promoter act	FLuc counter
COC(=O)C1C(=O)c2c([nH]c(C(=O)OCCOC(C)C)c2C)CC1C (configuration not stated)	27%	?	1%	?	13µM*
Cc1ccc2nc(SCC(=O)NC3CCS(=O)(=O)C3)[nH]c2c1 (configuration not stated)	nt	1%	nt	nt	nt
CCc1nnc(NC(=O)C2COc3ccccc3O2)s1 (configuration not stated)	3.2µM*	?	11µM*	2.8µM*	12µM*
Nc1cccc(Oc2ccc3c(c2)C(=O)N(CC2CCCO2)C3=O)c1 (configuration not stated)	1.6µM*	15%	nt	1µM*	24µM*
CC(C)c1ccc2oc(-c3ccc(NC(=O)c4ncn[nH]4)cc3)nc2c1	?	9.2µM*	?	?	1.5µM*
O=C(CC1CCCCC1)NCCOc1ccccc1	11%	6%	8%	1%	-11%
Cc1cc2ncn(C(=O)N3CCC(C)CC3)c2cc1C	23%	12%	16µM*	?	?
NS(=O)(=O)c1ccc(CNC(=O)c2ccc3c(c2)OCO3)cc1	nt	-2%	nt	nt	nt
CC1(C)C(=O)CC[C@@]2(C)C1CC(O)[C@@]1(C)C3=CC(=O)OC(c4ccoc4)[C@]3(C)CCC21 (some centres not stated)	nt	nt	-16%	nt	nt
O=C(Nc1ccc2c(c1)OCCO2)C1CCC1	12%	10%	14%	1%	1%[2.3 µM]
Cc1ccccc1CC(=O)Nc1ccc2c(C)cc(=O)oc2c1	-2%	3%	nt	-1%	-1%
Cc1cc(C)n(-c2ncccc2[N+](=O)[O-])n1	0%	0%	nt	-5%	1%
Nc1ccc(C(=O)N/N=C/c2ccccc2)cc1	?	?	?	3.2µM*	11µM*
COc1ccc(/C=C/C(=O)Nc2ccc(C(N)=O)cc2)cc1OC	-1%	0%	nt	2%	-18%
C/C(=N\Nc1ccccc1)c1cc2ccccc2oc1=O	10%	12%	nt	25%	21µM*
Cc1cc(=O)oc2cc(NC(=O)c3ccccc3Cl)ccc12	3.2µM*	15µM*	nt	3.5µM*	11µM*
COc1cc(/C=N/Nc2ccccc2)ccc1O	4%	?	nt	-1%	15µM*
CCCCCn1nc(C)c(/C=N/NC(=O)c2ccoc2C)c1C	?	?	20µM*	?	21µM*
O=C(O)COc1ccc(C(=O)c2ccccc2)cc1	-2%	0%	nt	-6%	?
O=C(COc1ccc(Cl)cc1)Nc1ccccc1Cl	16%	?	nt	-4%	17µM*
O=C(Nc1ccc(C(=O)O)cc1)/C(=C\c1ccc2c(c1)OCO2)NC(=O)c1ccc(Br)o1	-1%	4%	16%	0%	-12%
Fc1ccccc1/C=N/Nc1ncnc2nc[nH]c12	29%	21µM*	13µM*	23%	?
O=C(Nc1ccccc1)c1ccc2ccccc2n1	20%	?	?	?	4.8µM*
COc1ccc(CNC(=O)Cn2cnc3c(NCc4ccccc4)ncnc32)cc1	nt	0%	nt	nt	nt
FC(F)Oc1ccc(NC(=S)NC2CCCCCCC2)cc1	23%	-12%	nt	28%	19µM*
SMILES	NPC1 promoter act	ELG1 genotox	SMN2 splice up	Rab9 promoter act	FLuc counter
CC(OC(=O)c1ccc(NC(=O)CC#N)cc1)C(=O)Nc1ccc(Oc2ccccc2)cc1 (configuration not stated)	1%	1%	nt	3%	1%
Cc1nc(N2CCOCC2)c2c(C(=O)NCc3ccc(Cl)cc3)c(C)oc2n1	nt	nt	nt	nt	5%
CC(C)OC(=O)Cc1nc2sc(-c3ccccc3)cc2c(=O)[nH]1	?	?	nt	4.5µM*	17µM*
Cc1ccc(/C=C2\OC(=O)c3ccccc32)cc1	-2%	?	?	0%	1.1µM*
CN(C)c1cc(O)c(C(=S)Nc2ccccc2)c(N(C)C)c1	24%	-4%	5%	20%	24µM*
OCC#CCSc1nnc(-c2cccc3ccccc23)o1	-3%	5%	nt	-1%	?
COc1ccccc1C(=O)Nc1nnc(SCC(=O)Nc2ccc3c(c2)oc2ccccc23)s1	4µM*	?	22µM*	2.8µM*	1.9µM*
Cc1ccc(/C=N/Nc2ncnc3nc[nH]c23)cc1	2.8µM*	?	nt	1.6µM*	9.5µM*
O=C(c1ccccc1-c1nc(-c2ccccc2)no1)N1CCCC1	-1%	12%	?	-2%	27µM*
COc1ccc(-c2coc3cc(OC4OC(CO)C(O)C(O)C4O)ccc3c2=O)cc1 (configuration not stated)	1.6µM*	8.2µM*	nt	1.6µM*	11µM*
CSCCC(=O)N1CCCC(CNC(=O)c2ccc(-c3ccccc3)cc2)C1 (configuration not stated)	-2%	-2%	-14%	0%	12µM*
Clc1ccc(-c2nnc(-c3ccc(Br)o3)o2)c(Cl)c1	1.6µM*	9.2µM*	?	?	3µM*
c1ccc(-c2ncc(CSc3nncn3-c3ccccc3)s2)cc1	1%	0%	-55%	1%	0%
Cc1cc(Cl)ccc1NC(=S)Nc1ccccn1	?	6%	?	?	-16%
COc1cccc2c1cc1c(=O)n(CC(=O)N3CCN(c4ccccc4F)CC3)nc(C)n12	nt	nt	-1%	nt	3%
COc1ccc(NC(=O)c2ccc3c(c2)n(C)c(=O)n3C)cc1	-5%	?	?	-11%	?
O=C(CNc1cccc2ccccc12)N/N=C/c1ccc(C(=O)O)cc1	2%	0%	-5%	10%	-18%
O=C(Nc1nnc(-c2cccnc2)s1)c1cccs1	?	?	nt	29%	12µM*
Cc1cccc(Nc2nc3ccccc3s2)c1C	3.2µM*	6.5µM*	10µM*	2.5µM*	2.4µM*
COC(=O)c1ccccc1N=Nc1c(N)n[nH]c1N	5%	-5%	nt	7%	-14%
COc1ccc(NC(=O)CN(C)C(=O)c2cc3c(s2)CCC(C)C3)cc1 (configuration not stated)	-4%	10%	nt	4%	15µM*
COc1ccc(/C=C(\NC(=O)c2ccc(C)cc2)C(=O)NCCCN2CCOCC2)cc1OC	0%	1%	nt	0%	1%
COc1ccc(-n2nc(C(=O)NCC(=O)N3CCCCCC3)c3ccccc3c2=O)cc1	-14%	-4%	nt	7%	5.4µM*
CNC(=S)NNC(=O)c1sc(-c2cc(C)on2)nc1C	-4%	1%	nt	-1%	17µM*
Cc1cc(C)c2nc(N3CCN(C(=O)c4ccco4)CC3)sc2c1	27%	5%	nt	?	17µM*
Cc1cc(N2CCN(C)CC2)nc2ccc(NC(=O)Nc3ccccc3)cc12	nt	nt	nt	nt	4.8µM*
CCc1cc(C(=O)Nc2ccc(OC)nc2)sc1C	13%	9%	nt	-34%	21µM*
CCOC(=O)N1CCN(S(=O)(=O)c2ccc(C(=O)Nc3nnc(C4CC4)o3)cc2)CC1	-5%	-3%	-70%	2%	3%

High-throughput results: PubChem, National Center for Advancing Translational Sciences (NCATS)
